Results from PubChem BioAssay (NCI).
About 83,000 compounds went through this panel and 20% of them were active in at least one assay; those are over-represented in the sample as a whole.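 In brief: 96-well plates, 48 h treatment, single concentration, percent growth endpoint.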 Unmarked numbers belong to inactive results. Calls of active or inactive are those of the source.

System: NCI-H460 lung
Assay: NCI-60 one-dose screen, 48 h (100 = growth as untreated, 0 = no growth, -100 = all killed)
Settings: 10 µM unless noted
Description: Growth inhibition of the NCI-H460 human Non-Small Cell Lung tumor cell line is measured as a screen for anti-cancer activity. Cells are grown in 96 well plates and exposed to the test compound for 48 hours. Compounds are tested at a single concentration, which is 10^-5 M for most compounds. The reported endpoint is percent growth (GI% or GIPRCNT), where numbers from 0 - 100% represent growth inhibition, and numbers from -100% - 0 represent cell death. For example, a value of 40 represents 60% growth inhibition. A value of 0 means no net growth occurred over the course of the experiment. A value of -40 indicates 40% of cells at the beginning of the experiment died by the end of the experiment. A value of -100 means all cells are dead at the end of the experiment.
NCI-60 Human Tumor Cell Lines Screen was performed using the standard one-dose NCI protocol, which is described in more detail at https://dtp.cancer.gov/discovery_development/nci-60/default.htm.
Compounds with GIPRCNT values below 10 were considered active. Activity score was based on GIPRCNT using the following formula: […]
Score is 0 for GIPRCNT values of 100 or above, 50 for GIPRCNT values of 0, and 100 for GIPRCNT values of -100.

| SMILES | growth |
| --- | --- |
| O=C(N/N=C/c1ccc([N+](=O)[O-])cc1)c1ccccc1Nc1ccnc(C(F)(F)F)c1 | 94.3% |
| COc1ccc2c(c1)C1=NN(C(=O)CO)[C@H](c3ccc(OC(F)(F)F)cc3)[C@@H]1CC2 | 103% |
| O=C(CC(=O)c1cccc(Cl)c1)c1cccc(Cl)c1 | 21.6% |
| CCCCCCCC/C=C\CCCCCCCC(=O)OCCCCCC | 111% |
| c1ccc(-c2nnn(-c3ccccc3)n2)cc1 | 114% |
| Cc1c(C(N)=O)sc2ncn(CC(=O)NN=C3CCCCC3)c(=O)c12 | 115% |
| Clc1nnc2c3ccccc3ccn12 | 105% |
| O=[N+]([O-])c1ccc(Sc2nc(Cl)nc(NC3CCCC3)n2)cc1 | -51.1% [100 µM] (active) |
| C=C1C(=O)O[C@H]2[C@H]1CC/C(COC(=O)NCc1cn(C)c3ccccc13)=C\CC[C@@]1(C)O[C@@H]21 | 5.72% (active) |
| O=C(Nc1ccc(-n2ccc3c(NC(=O)c4ccccc4)nccc32)cc1)c1ccc(N2CCOCC2)c(C(F)(F)F)c1 | 3.48% (active) |
| CCCCCCCC/C=C/CCCCCCCC1=NC(C)(C)CN1c1ccccc1 | 103% |
| O=C(Nc1ccccc1)c1cc2ccccc2s1 | 39.7% |
| c1csc(-c2cnc3nonc3n2)c1 | 102% |
| COc1cc(CN(c2ccc(C)cc2)C2OC(=O)c3ccccc32)cc(OC)c1OC (stereo not given) | 18.4% |
| C=C1C[C@@]2(C)C(CC[C@]3(C)C2CC=C2C4CC(C)(C)C[C@@H](OC(=O)/C(C)=C\C)[C@]4(C(=O)O)CC[C@]23C)C(C)(C)C1=O (stereo not given in full) | -37.2% (active) |
| CC(C)(C)[Si](C)(C)OC1[C@@H](CNC(N)=O)O[C@@H](n2cnc3c(NC(=O)Nc4ccccc4)ncnc32)[C@H]1O[Si](C)(C)C(C)(C)C (stereo not given in full) | 5.08% (active) |
| COC(=O)C(Br)(C(=O)OC)C(Br)C(Br)C(Br)c1ccccc1 (stereo not given) | 100% |
| Cc1cc(-c2ccccc2)on1 | 112% |
| CN1CCCN(CCNc2nccc(-c3c(-c4cccc(O)c4)nc4sccn34)n2)S1(=O)=O | 40.2% |
| COc1cc2ccc(C(C)=O)cc2cc1OC | 100% |

| SMILES | growth |
| --- | --- |
| Cc1cc(O)ccc1Sc1ccccc1[N+](=O)[O-] | 96.4% |
| CCN(CC)C(=O)O/N=C(/C)c1ccccc1 | 110% |
| CNC(=O)OC1C(O[C@H]2C[C@H]3[C@@H]4CC=C5C[C@@H](O)CC[C@]5(C)[C@H]4CC[C@]3(C)[C@H]2[C@H](C)C(=O)CCC(C)C)OCC(O)C1OC1OCC(O)C(O)C1OC(=O)c1ccc(OC)cc1 (stereo not given in full) | 1.55% (active) |
| C=CC(=O)N1CN(C(=O)C=C)CN(C(=O)C=C)C1 | 102% |
| Cc1cccc2nc3ccccc3c(Nc3ccc(NS(C)(=O)=O)cc3)c12 | 10.1% |
| CCOC(=O)c1cc(N)nc2ccccc12 | 96.3% |
| CCN1C(=O)N(CC)C2C1NN=c1s/c(=C\c3ccco3)c(=O)n12 (stereo not given) | 12.9% |
| O=c1c2cc(Cl)ccc2oc2ccc(OCCCCCN3CCCCCC3)cc12 | 63% |
| COC(=O)c1ccc2c(c1)nc(-c1ccc(Cl)cc1)n2-c1cc(C(C)(C)C)[nH]n1 | 45.1% |
| CCCCCCCCN(CCCCCCCC)C(=O)CCl | 102% |
| CCN(CC)CCCC(C)Nc1c(-c2ccccc2)cnc2cc(Cl)ccc12 (stereo not given) | 76.4% |
| O=C(CC(=O)c1ccccc1F)Nc1ccc([N+](=O)[O-])cc1 | 104% |
| COC(=O)OC1C(O[C@H]2C[C@H]3[C@@H]4CC=C5C[C@@H](O)CC[C@]5(C)[C@H]4CC[C@]3(C)[C@H]2[C@H](C)C(=O)CCC(C)C)OCC(O)C1OC1OCC(O)C(O)C1OC(=O)c1ccc(OC)cc1 (stereo not given in full) | -24.2% (active) |
| COc1cc(CN(CCC(O)N2CCCC2=O)Cc2ccc3c(c2)OCO3)cc(OC)c1OC (stereo not given) | 106% |
| CCCCCCCCCCCC1=NC(C)(C)CN1C(C)C | 50.4% |
| CCN(CC)CC(=O)Nc1c(C)cc(C(=O)NN)cc1C | 105% |
| COc1cccc(-c2cc(-c3cccs3)c(C#N)c(=O)[nH]2)c1 | 102% |
| CC(C)(C)OC(=O)N1CCCN(CCNc2nccc(-c3c(-c4cccc(O)c4)nc4sccn34)n2)S1(=O)=O | 91.4% |
| CN1C2CCC1/C(=C\c1ccc(F)cc1)C(=O)/C2=C/c1ccc(F)cc1 | 14.1% |
| COc1ccc(/C(C)=N/NC(=O)c2ccc(S(C)(=O)=O)cc2)cc1OC | 108% |
